# Experimental data from PubChem BioAssay (EPA / NIEHS).
# Inconclusive results are not listed. Active and inactive are the calls of the source. How the source made its calls, unless noted: active means hit-call score of the fitted dose curve at least 0.9, where 1 is the maximum; inconclusive means response in the unintended direction; inactive means score below 0.9.
# How the values were obtained:
# [1] = CCTE_Shafer_MEA_acute_AB: CCTE's Alamar Blue Assay for Cytotoxicity in the Neural Acute Assay, Shafer Lab (AID 2284069);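 further: active compounds lower the viability signal compared with DMSO wells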
# In short: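 Read-out: resazurin fluorescence (ex 544, em 590 nm) after CTB reagent at 1:6 dilution in fresh media. Cells: primary rat cortical neuron networks, DIV 13 or 15, chemically exposed on MEA plates; DMSO as negative control/baseline.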
# [2] = CCTE_Shafer_MEA_acute_LDH: CCTE's Lactate Dehydrogenase Assay for Cytotoxicity in the Neural Acute Assay, Shafer Lab (AID 2284086);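 further: active means LDH release rises above DMSO vehicle level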
# In short: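 Cytotoxicity readout: spectrophotometric LDH activity in supernatant of rat primary cortical neurons, post-plating day 13 or 15, sampled after 40 min compound exposure; signal gain relative to DMSO baseline.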
# [3] = CCTE_Shafer_MEA_dev_LDH: CCTE's Lactate Dehydrogenase Assay for Cytotoxicity in the Neural Network Formation Assay, Shafer Lab (AID 2284068);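 further: exposure for twelve days from plating with re-dosing on DIV 5 and 9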
# In short: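 Rat cortical primary neurons, MEA culture; dosing day 0–12, full medium plus compound exchange DIV 5, 9. Read-out: LDH enzyme activity, spectrophotometric. DMSO = negative control/baseline; signal loss → cytotoxicity.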
# [4] = CCTE_Shafer_MEA_dev_AB: CCTE's Alamar Blue Assay for Cytotoxicity in the Neural Network Formation Assay, Shafer Lab (AID 2284083);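 further: resazurin reduction fluorescence as viability of cultured neurons; twelve days of exposure from plating with re-dosing on DIV 5 and 9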
# In short: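 Rat cortical primary cultures, 1.5 x 10^5 cells/well on MEA; continuous compound exposure over 12 days of network development, re-dosed with full medium change DIV 5 and 9. Alamar Blue fluorescence; loss of signal = cytotoxicity vs DMSO baseline.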
# [5] = CCTE_Shafer_MEA_dev_mutual_information_norm: CCTE's Neural Network Formation Assay for Mutual Information Normalization, Shafer Lab (AID 2284091; active means hit-call score of the fitted dose curve at least 0.9, where 1 is the maximum; inactive means score below 0.9)
# In short: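 Neurons from rat cortex were seeded at 1.5 x 10^5 cells/well onto PEI-coated MEAs in a laminin drop, then exposed to compound from day 0 for twelve days. Network recordings on four days gave mutual information, summarised by AUC relative to DMSO.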
# [6] = IUF_NPC1b_proliferation_BrdU_72hr: Leibniz Research Institute for Environmental Medicine (IUF) 72-hour Neural Progenitor Cell Bromodeoxyuridine (BrdU) Proliferation Assay (NPC1b) (AID 2284207; active means hit-call score of the fitted dose curve at least 0.9, where 1 is the maximum; inactive means score below 0.9)
# Experimental: IUF_NPC1 is a cell-based, multiplexed assay that uses hNPC, a human primary neural progenitor cells, with measurements taken at 72 hours after chemical dosing in a 96-well plate. Human neural progenitor cells (hNPC) are generated from human fetal brain cortex at gestational week (GW) 16-19. Grown in suspension culture and under proliferative conditions (proliferation media and growth factors), these cells represent neural progenitor cell proliferation. In the NPC1 assay, hNPC's are exposed to the test compound for 72h. Cell proliferation is assessed as an increase in sphere area using automated phase contrast imaging and as incorporation of Bromodeoxyuridine (BrdU) during DNA synthesis using a luminescence-based cell proliferation ELISA. In parallel, the cell viability is assessed using an alamar blue viability assay and the cytotoxicity using a lactate dehydrogenase dependent membrane integrity assay.IUF_NPC1b_proliferation_BrdU_72hr is one of 4 assay components measured from the IUF_NPC1 assay. […]
# [7] = IUF_NPC1a_proliferation_area_72hr: Leibniz Research Institute for Environmental Medicine (IUF) 72-hour Neural Progenitor Cell Proliferation Area Assay (NPC1a) (AID 2284208; active means hit-call score of the fitted dose curve at least 0.9, where 1 is the maximum; inactive means score below 0.9)
# In short: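 Proliferation read as increase in sphere area by phase-contrast imaging over 72 h continuous compound exposure (no renewal) of hNPC spheres grown with EGF/FGF at 37C, 5% CO2. Growth-factor withdrawal served as positive control; DMSO as baseline.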
# [8] = IUF_NPC1_viability_72hr: Viability Assessment at 72 hours in the Leibniz Research Institute for Environmental Medicine (IUF) Neural Progenitor Cell Proliferation Assay (NPC1) (AID 2284209; active means hit-call score of the fitted dose curve at least 0.9, where 1 is the maximum; inactive means score below 0.9)
# In short: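 Three-day continuous exposure of human neural progenitor spheres under EGF/FGF-driven proliferation; cell viability scored by alamar blue signal versus DMSO.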
# [9] = CCTE_Mundy_HCI_Cortical_Synap_Neur_Matur_NeuriteSpotCountPerNeuriteLength: CCTE's Synaptogenesis and Neurite Maturation Assay in rat cortical cells for Neurite Spot Count per Neurite Length, Mundy Lab (AID 2284210; active means hit-call score of the fitted dose curve at least 0.9, where 1 is the maximum; inactive means score below 0.9)
# In short: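 Read-out: synaptophysin puncta counted along MAP2-stained neurites, normalised to neurite length, by automated high-content imaging. Rat cortical cells; AraC DIV 5; chemical dosing DIV 7; termination DIV 12. DMSO baseline.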
# [10] = CCTE_Mundy_HCI_Cortical_Synap_Neur_Matur_BPCount: CCTE's Synaptogenesis and Neurite Maturation Assay in rat cortical cells for Branch Point Count, Mundy Lab (AID 2284211; active means hit-call score of the fitted dose curve at least 0.9, where 1 is the maximum; inactive means score below 0.9)
# In short: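 In this multiplexed morphology assay, cortical cells from rat receive chemicals at DIV 7 and are fixed at DIV 12, then immunostained and imaged; branch points are counted, with DMSO as baseline.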
structure (smiles),measurement,setting,value
CC(C)=CCCC(C)=CC=O,outcome,[1],inactive
same,outcome,[2],inactive
CC[C@H](C)C(=O)O[C@H]1C[C@@H](C)C=C2C=C[C@H](C)[C@H](CC[C@@H]3C[C@@H](O)CC(=O)O3)[C@H]21,AC50,[3],956 nM (active)
same,AC50,[4],10 µM (active)
same,outcome,[5],inactive
O=P(OC(CCl)CCl)(OC(CCl)CCl)OC(CCl)CCl,outcome,[3],inactive
same,outcome,[1],inactive
same,outcome,[4],inactive
same,outcome,[2],inactive
same,outcome,[5],inactive
same,outcome,[6],inactive
same,outcome,[7],inactive
same,outcome,[8],inactive
same,outcome,[9],inactive
same,AC50,[10],6.93 µM (active)
CCCCC(CC)COC(=O)CCCCCCCCC(=O)OCC(CC)CCCC (centres undefined),outcome,[1],inactive
same,outcome,[2],inactive
O=C(O)c1cc(N=Nc2ccc(S(=O)(=O)Nc3ccccn3)cc2)ccc1O,outcome,[1],inactive
same,outcome,[2],inactive
NC(=O)NO,outcome,[5],inactive
same,outcome,[9],inactive
same,outcome,[10],inactive
O=C(O)CCN(C1(C(=O)NO)CCCC1)S(=O)(=O)c1ccc(Oc2ccc(F)cc2)cc1,outcome,[1],inactive
same,outcome,[2],inactive
COc1ccc2sc(C(=O)Nc3nnn[nH]3)c(OC(C)C)c2c1,outcome,[1],inactive
same,outcome,[2],inactive
CCOC(=O)c1ccc(C2CCC(NC[C@H](O)COc3ccc(O)c(NS(C)(=O)=O)c3)CC2)cc1 (some centres undefined),outcome,[1],inactive
same,outcome,[2],inactive
O=C1CCC(N2C(=O)c3ccccc3C2=O)C(=O)N1 (centres undefined),outcome,[3],inactive
same,outcome,[5],inactive
same,outcome,[9],inactive
same,outcome,[10],inactive
CC[C@H]1CC[C@H](NCc2cc3c(cc2OC)[C@H]2C[C@H]2C(=O)N3C)[C@H](c2ccccc2)N1,outcome,[1],inactive
same,outcome,[2],inactive
